Drawing on PubChem BioAssay (NCI), this text covers growth for eight compounds.

What all share (assay): NCI-60 one-dose screen, 48 h (100 = growth as untreated, 0 = no growth, -100 = all killed)
What all share (conditions): 10 µM unless noted

Test [1] deals with HCT-15 colon.
In test [2] the test system is HT29 colon.
Test [3] concerns SNB-75 CNS.
Test [4] concerns SNB-19 CNS.
Test [5] concerns U251 CNS.
The test system of test [6] is PC-3 prostate.
Test [7] concerns SK-MEL-5 melanoma.
In test [8] the test system is UACC-62 melanoma.
Test [9] concerns LOX IMVI melanoma.
Test [10] relates to SK-MEL-28 melanoma.
In test [11] the test system is EKVX NSCLC.
Test [12] concerns SN12C renal.
For test [13], the system named is UO-31 renal.
In test [14] the test system is TK-10 renal.
In test [15] the test system is ACHN renal.
Test [16] deals with CAKI-1 renal.
Test [17] has as its system A498 renal.
Test [18] deals with CCRF-CEM leukemia.
Test [19] deals with MOLT-4 leukemia.

Compounds without any hit were thinned out: in the full panel of roughly 83,000, 20% have a hit.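 Treatment: one concentration, 48 hours, 96-well format. Scoring: percent growth, with anything below 10 considered active.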 Values without a mark were called inactive. Calls of active or inactive are those of the source.

`COC[C@@H](C)n1c(C2CCOCC2)nc2c1C1C=C(OC)C(c3c(C)noc3C)=CC1N=C2` (some centres not stated): the growth is 30.7% in [1]; 17.4% in [2]; 2.03% (active) in test [3]; 46.3% in test [4]; 69% in test [5]; 38.2% in [6]. The growth in [7] is 38.7%; in [8], 18.5%; in test [9], 19.6%; in [10], 65.4%; in [11] it was 56.9%; in test [12] it was 64.9%. For the same compound, the growth in [13] is 13.2%; in test [14] it was 6.38% (active); in [15], 41.2%; in test [16] it was 41%; in test [17] it was 18.6%; in test [18], 50.8%. In test [19], the growth was 59%.
Regarding `CNC(=O)c1cc(Oc2cccc3nc(Nc4ccc(Oc5ccccc5)cc4)ccc23)ccn1`, the growth was 54.7% in [1]; 62.5% in test [2]; 67.8% in test [3]; 92% in [4]; 65.6% in test [5]; 35.4% in test [6]. The growth is 36.3% in test [7]; 62.6% in test [8]; 83% in [9]; 77.4% in test [10]; 62.2% in [11]; 81.3% in [12]. Besides, the growth in test [13] is 57.9%; in test [14], 78.5%; in test [15] it was 81.1%; in test [16], 67.5%; in test [17], 73.8%; in test [18], 69.5%. For the same compound, the growth in [19] is 42.7%.
As to `COC(=O)N[C@@H](C)CNc1nccc(-c2cn(C(C)C)nc2-c2cc(Cl)cc(NS(C)(=O)=O)c2F)n1`, the growth in test [1] was 53.6%; in [2], 7.99% (active); in test [3] it was 51.8%; in test [4], 108%; in [5], 87.2%; in test [6], 90.7%. For the same compound, the growth was 51.4% in test [7]; -11% (active) in test [8]; 37.5% in test [9]; -0.756% (active) in [10]; 63.1% in [11]; 66.9% in test [12]. In addition, the growth in [13] was 16.9%; in [14] it was 52%; in test [15], 28%; in test [16] it was 34.2%; in test [17], 31.9%; in test [18], 89.8%. The growth in test [19] was 67.4%.
Take `C/C(=C(/c1ccc(Cl)cc1)c1ccc(OCCN2CCCCCC2)cc1)c1ccccc1`: the growth is 20.3% in [1]; 8.45% (active) in test [2]; 88.4% in test [3]; 88.4% in test [4]; 73.1% in test [5]; 69.3% in test [6]. The growth in [7] is 69.5%; in test [8], 90%; in test [9], 62.6%; in [10] it was 88%; in test [11] it was 70.2%; in test [12] it was 87.6%. Moreover, the growth in [13] was 70.9%; in test [14], 101%; in test [15], 96.3%; in test [16] it was 96.9%; in [17] it was 86%; in test [18], 68.9%. The growth in [19] is 82%.
As for `CC(C)(C)c1ccc(Cn2cc(CSc3nc4ccccc4s3)nn2)cc1`, the growth in test [1] was 99.7%; in [2] it was 99.6%; in test [3], 94%; in test [4], 89.8%; in [5] it was 93.3%; in [6], 96.1%. For the same compound, the growth in [7] is 106%; in test [8], 88.4%; in test [9], 103%; in [10], 96.4%; in test [11] it was 98.3%; in [12] it was 90.8%. In addition, the growth was 65.2% in test [13]; 88.7% in test [14]; 97.2% in test [15]; 82.9% in test [16]; 87% in test [17]; 95% in [18]. Further, the growth in [19] was 95.7%.
On to `Cn1cnc2c(F)c(Nc3ccc(Br)cc3F)c(C(=O)NOCCO)cc21`, for which the growth in [1] is 62%; in test [2], 6.34% (active); in [3] it was 86.1%; in test [4], 51.3%; in [5], 51.5%; in test [6], 93%. Besides, the growth was 45.5% in [7]; -8.58% (active) in test [8]; 29.6% in test [9]; -3.38% (active) in test [10]; 54% in test [11]; 56.2% in test [12]. The growth in [13] was 48.8%; in test [14], 50.5%; in test [15], 57.6%; in test [16] it was 45.9%; in test [17], -28.4% (active); in [18] it was 73.8%. The growth in test [19] is 72.9%.
Consider `CN(C)C1CCN(C(=O)c2ccc(NC(=O)Nc3ccc(-c4nc(N5CCOCC5)nc(N5CCOCC5)n4)cc3)cc2)CC1`, for which the growth in test [1] was 74.1% [2.5 µM]; in test [2], -2.55% [2.5 µM] (active); in test [3], -51.7% [2.5 µM] (active); in [4], 1.85% [2.5 µM] (active); in [5], -10.5% [2.5 µM] (active); in test [6] it was 3.75% [2.5 µM] (active). In addition, the growth in test [7] was -39.1% [2.5 µM] (active); in test [8], -58.9% [2.5 µM] (active); in test [9], 0.487% [2.5 µM] (active); in test [10], -27.6% [2.5 µM] (active); in [11], 40.3% [2.5 µM]; in test [12], 3.23% [2.5 µM] (active). Moreover, the growth in test [13] was 32.2% [2.5 µM]; in test [14] it was -9.03% [2.5 µM] (active); in test [15] it was 55.6% [2.5 µM]; in test [16] it was 10.2% [2.5 µM]; in test [17], -54.1% [2.5 µM] (active); in [18], 9.68% [2.5 µM] (active). The growth in test [19] is -7.96% [2.5 µM] (active).
As to `CC(=O)Nc1cccc(-n2c(=O)n(C3CC3)c(=O)c3c(Nc4ccc(I)cc4F)n(C)c(=O)c(C)c32)c1`, the growth is 45.4% in test [1]; 5.59% (active) in [2]; 43% in [3]; 48.3% in test [4]; 39.9% in test [5]; 63.7% in test [6]. The growth in test [7] was 32.7%; in [8] it was -6.11% (active); in [9], 14%; in test [10] it was -4.75% (active); in test [11], 46%; in test [12] it was 49.7%. Also, the growth in test [13] is 12%; in test [14] it was 21.8%; in test [15], 42%; in test [16], 27.1%; in test [17], -34.4% (active); in test [18], 68.5%. Moreover, the growth in test [19] is 65.5%.
